Results on 12 compounds are retold here after PubChem BioAssay (Tox21).

Test [1] in a line: qHTS assay for small molecules that induce genotoxicity in human embryonic kidney cells expressing luciferase-tagged ATAD5 (AID 651632). Further: nearly all actives have a fitted effect of over 15% in size. Further: potency means the concentration at half of the fitted maximal effect. A digest of the protocol: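 Quantitative HTS in HEK293T expressing luciferase-tagged ATAD5, whose levels rise upon DNA damage. Exposure ran 16 hr at 37C and 5% CO2, with luminescence read 30 min after Amplite addition at room temperature.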
A general note: qHTS replaces the single test concentration by a dilution series.

A short description of test [2]: qHTS assay for small molecule agonists of the p53 signaling pathway - cell viability (AID 651633; calls by dose curve; further: nearly all actives have a fitted effect of over 30% in size; further: potency means the concentration at half of the fitted maximal effect). A digest of the protocol: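 p53RE-bla cells, seeded at 4,000 per well and rested 5 h at 37 C/5% CO2, received compounds in DMSO for 16 h at 37 C. CellTiter-Glo was then added, and luminescence was read after 30 min at room temperature to gauge cytotoxicity.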
Test [3] can be described thus: qHTS assay for small molecule disruptors of the mitochondrial membrane potential - cell viability (AID 720634; calls by dose curve; further: nearly all actives have a fitted effect of over 20% in size; further: potency means the concentration at half of the fitted maximal effect). The gist of the method:
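ATP-based luminescent viability readout (CellTiter-Glo, 30 min, room temperature) in HepG2 cells multiplexed with the m-MPI membrane potential dye; compound exposure lasted 1 hr at 37 C.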

Test [4] in a line: qHTS assay to test for compound auto fluorescence at 535 nm (green) in HepG2 cells (AID 720675). Further: on the % scale 0 is the no-effect control and ±100 the full control effect.
Test [5] in a line: qHTS assay to test for compound auto fluorescence at 460 nm (blue) in HEK293 cells (AID 720678). Further: on the % scale 0 is the no-effect control and ±100 the full control effect. A digest of the protocol: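 Blue-channel (Ex/Em 405/460 nm) intensity measured in HEK293 cultures after overnight compound exposure at 37C; signal expressed relative to triamterene. Cells plated 2,000 per well in 10% dialyzed FBS medium and allowed 4-5 hr to attach.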
Test [6] is described as follows: qHTS assay to test for compound auto fluorescence at 590 nm (red) in HEK293 cells (AID 720679). Further: on the % scale 0 is the no-effect control and ±100 the full control effect. The gist of the method: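 Red-channel autofluorescence (Ex/Em 540/590 nm; Rose Bengal sodium reference) was measured after overnight 37C, 5% CO2 exposure of attached HEK293 cells, 2,000 per well in medium with 10% dialyzed FBS.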
Test [7] can be described thus: qHTS assay to test for compound auto fluorescence at 535 nm (green) in HEK293 cells (AID 720680). Further: on the % scale 0 is the no-effect control and ±100 the full control effect.
The nature of test [8]: qHTS assay to test for compound auto fluorescence at 460 nm (blue) in HEK293 cell free culture (AID 720681). Further: on the % scale 0 is the no-effect control and ±100 the full control effect. A digest of the protocol:
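Test compounds were pinned into cell-free culture medium (DMEM with 10% FBS) and fluorescence was read directly at Ex/Em 405/460 nm. Signals were expressed as fluorescence equivalents of triamterene, with DMSO vehicle as control.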

A short description of test [9]: qHTS assay to test for compound auto fluorescence at 590 nm (red) in HEK293 cell free culture (AID 720683). Further: on the % scale 0 is the no-effect control and ±100 the full control effect. A digest of the protocol: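 Tox21 10K library compounds were pinned into cell-free DMEM with 10% FBS and fluorescence was read at excitation 540 nm. Activity is expressed as Rose Bengal sodium equivalency.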
The nature of test [10]: qHTS assay to test for compound auto fluorescence at 590 nm (red) in HepG2 cell free culture (AID 720684). Further: on the % scale 0 is the no-effect control and ±100 the full control effect. The gist of the method:
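Ex 540 / Em 590 nm read of compound in cell-free MEM (10% FBS). Rose Bengal sodium reference.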

Test [11] is described as follows: qHTS assay to test for compound auto fluorescence at 460 nm (blue) in HepG2 cell free culture (AID 720685). Further: on the % scale 0 is the no-effect control and ±100 the full control effect. A digest of the protocol: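 Cell-free plates of MEM plus 10% FBS received 23 nL compound or DMSO vehicle; blue-channel (405/460 nm) intensity scored against triamterene as reference fluorophore.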
The nature of test [12]: qHTS assay to test for compound auto fluorescence at 460 nm (blue) in HepG2 cells (AID 720687). Further: on the % scale 0 is the no-effect control and ±100 the full control effect. The gist of the method:
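Cells (2,000/well in MEM with 10% FBS) attached overnight at 37 C, then were exposed to compound or DMSO for 1 hr at 37 C, 5% CO2. Fluorescence read at Ex/Em 405/460 nm, expressed as triamterene-equivalent signal.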

The nature of test [13]: qHTS assay to test for compound auto fluorescence at 535 nm (green) in HEK293 cell free culture (AID 720682). Further: on the % scale 0 is the no-effect control and ±100 the full control effect. A digest of the protocol:
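Steps: dispense DMEM/10% FBS into empty wells; pin in compound or DMSO; measure fluorescence at 485/535 nm. Values are fluorescein equivalents.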

Test [14] is described as follows: qHTS assay to test for compound auto fluorescence at 535 nm (green) in HepG2 cell free culture (AID 720686). Further: on the % scale 0 is the no-effect control and ±100 the full control effect.
Test [15] has as its target Glucocorticoid receptor (Homo sapiens) (UniProt P04150). In words: qHTS assay to identify small molecule agonists of the glucocorticoid receptor (GR) signaling pathway (AID 720691; active means well fitted activation curve with a large enough effect in the signal ratio in the repeat runs, not every such curve was filed as active; the % refers to the signal ratio; further: on the % scale 0 is the no-effect control and ±100 the full control effect). The gist of the method: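 Cells: GR-bla HeLa, endogenous GR with stably integrated GRE-beta-lactamase reporter. Treatment 18 h, 37 C, compounds delivered in DMSO. Detection via LiveBLAzer B/G FRET substrate, 2 h RT, fluorescence intensity.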

A short description of test [16]: qHTS assay for small molecule disruptors of the mitochondrial membrane potential (AID 720635). Further: potency means the concentration at half of the fitted maximal effect. A digest of the protocol: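 HepG2 cells (2,000/well) attached overnight at 37C, then took compound for 1 hr at 37C, 5% CO2. Mito-MPS dye was added for 30 min; fluorescence was read at 490/535 nm (monomers) and 540/590 nm (aggregates).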
A short description of test [17]: qHTS assay to test for compound auto fluorescence at 590 nm (red) in HepG2 cells (AID 720674). Further: on the % scale 0 is the no-effect control and ±100 the full control effect. The gist of the method: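 Compound auto-fluorescence is scored relative to Rose Bengal sodium, measured at 540/590 nm in live HepG2 cultures after 1 hr compound contact (37 C, 5% CO2).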
A short description of test [18]: qHTS assay for small molecules that induce genotoxicity in human embryonic kidney cells expressing luciferase-tagged ATAD5 - cell viability (AID 651634; calls by dose curve; further: nearly all actives have a fitted effect of over 25% in size; further: potency means the concentration at half of the fitted maximal effect). The gist of the method: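 After 15.5 hr incubation with compound at 37C, 5% CO2, HEK293T ATAD5-luciferase cells received CellTiter-Fluor reagent; fluorescence intensity was quantified following 30 min at 37C.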

Structures are written as SMILES. Unmarked numbers belong to inactive results. Results filed as inconclusive are left out. Active and inactive are the calls of the source. Unless noted, the call rests on the fitted dose curve; in most records, active means well fitted curve in the direction sought with a large enough effect in the repeat runs; inconclusive means weak or mixed curves; inactive means no such curve, though single readings can be large; an effect the other way counts as inactive or inconclusive.

Sequence of Glucocorticoid receptor (Homo sapiens) (P04150 whole entry, looked up): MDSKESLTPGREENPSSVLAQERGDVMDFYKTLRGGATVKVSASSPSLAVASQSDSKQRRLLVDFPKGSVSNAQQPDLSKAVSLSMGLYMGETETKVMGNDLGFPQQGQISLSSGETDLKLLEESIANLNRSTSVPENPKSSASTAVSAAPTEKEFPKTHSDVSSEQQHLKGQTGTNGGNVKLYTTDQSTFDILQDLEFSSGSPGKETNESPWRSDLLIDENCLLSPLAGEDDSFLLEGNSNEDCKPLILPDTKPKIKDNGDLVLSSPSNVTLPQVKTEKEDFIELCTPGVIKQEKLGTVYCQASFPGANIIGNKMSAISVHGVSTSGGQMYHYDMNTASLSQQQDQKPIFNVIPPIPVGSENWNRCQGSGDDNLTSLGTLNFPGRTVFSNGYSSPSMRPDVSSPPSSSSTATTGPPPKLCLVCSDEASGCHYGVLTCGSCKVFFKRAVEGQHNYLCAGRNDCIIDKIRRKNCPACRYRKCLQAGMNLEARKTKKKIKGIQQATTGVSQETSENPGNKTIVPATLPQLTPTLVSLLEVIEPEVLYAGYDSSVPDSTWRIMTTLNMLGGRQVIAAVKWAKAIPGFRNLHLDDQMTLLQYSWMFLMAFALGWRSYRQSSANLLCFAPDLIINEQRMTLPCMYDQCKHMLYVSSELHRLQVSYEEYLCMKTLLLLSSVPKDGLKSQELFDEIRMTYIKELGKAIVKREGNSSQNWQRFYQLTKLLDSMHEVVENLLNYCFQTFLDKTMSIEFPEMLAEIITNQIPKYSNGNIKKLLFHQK

Consider `O=C(Nc1cccc2c(=O)cc(-c3nn[nH]n3)oc12)c1ccc(OCCCCc2ccccc2)cc1`, for which the Potency entry in test [1], in test [2], in test [3], in test [5], in [8] and in test [11] was “inactive” in each case. The Potency result in test [12] was “inactive”. The compound was called inactive in test [4], in test [6], in [7], in test [9] and in test [10].

As for `CCOc1ccc(Cc2nccc3cc(OCC)c(OCC)cc23)cc1OCC`, the Potency entry in test [1], in test [2], in test [3] and in test [15] was “inactive” each time. Further, the fluorescence, % of fluorescein control in test [4] was 0.127% [at 18.6 µM]; in [14], 0.0297% [at 18.6 µM]. Also, in test [5], the fluorescence, % of triamterene was -0.0249% [at 18.6 µM]. Further, the fluorescence, % of fluorescent control in [6] was 0.0124% [at 18.6 µM]; in [8], 0.019% [at 18.6 µM]; in [9] it was 0.116% [at 18.6 µM]; in test [11], -0.0254% [at 18.6 µM]; in test [12], -0.0004% [at 18.6 µM]. Also, the fluorescence, % of fluorescein in test [7] is -0.066% [at 18.6 µM]. The activity change in test [13] was 0.0026% [at 18.6 µM]. The fluorescence, % of Rose Bengal in test [10] was 0.0721% [at 18.6 µM].

`Cc1cc(=O)c2c(O)c3c(O)cc(=O)c4c3c3c(cc(O)c1c23)C(C)(C)C=4O`: the Potency entry in [1], in [5], in [8], in test [11] and in test [12] was “inactive” in each case. Also, the Potency in test [2] was 1.06 µM (active); in test [16], 473 nM (active). Moreover, the outcome in test [17], in test [6], in [7], in [13] and in test [10] was inactive.

Turning to `CCCCCCCCOc1ccc(C(=O)O)cc1`, the Potency result in test [1], in [3], in test [5], in [8], in test [11] and in test [12] was “inactive” each time. Further, the Potency result in test [15] was “inactive”. The result in [17], in test [4], in [6], in [7], in test [13] and in [9] was inactive. Besides, the call in [10] and in [14] was inactive.

In the case of `OC[C@H]1O[C@@H](n2cnc3c(=S)nc[nH]c32)[C@H](O)[C@@H]1O`, the Potency result in [1], in test [3], in test [5], in test [8], in test [11] and in [12] was “inactive” throughout. Moreover, the Potency entry in test [15] was “inactive”. Also, the Potency in test [16] is 211 nM (active). For the same compound, the compound was classed as inactive in [17], in test [4], in test [6], in [7], in test [13] and in test [9]. Besides, the outcome in [10] was inactive.

In the case of `CN1CC(=O)N2[C@H](c3ccc4c(c3)OCO4)c3[nH]c4ccccc4c3C[C@@H]2C1=O`, the Potency entry in test [1], in [3], in [5], in [8], in test [11] and in test [12] was “inactive” throughout. Further, the Potency entry in test [15] was “inactive”. The outcome in test [4], in [6], in test [7], in [13], in test [10] and in [14] was inactive.

For `O=C1C(=O)c2ccccc2C(O)=C1C1CCC(c2ccc(Cl)cc2)CC1` (stereo unspecified), the Potency result in test [1], in test [18] and in test [3] was “inactive” in each case. Besides, in test [17], the fluorescence, relative to Rose Bengal is -0.463% [at 18.6 µM]. For the same compound, the fluorescence, % of fluorescein control in test [4] was -0.0011% [at 18.6 µM]; in test [14], 0.136% [at 18.6 µM]. The fluorescence, % of triamterene in [5] is 0.0437% [at 18.6 µM]. Also, the fluorescence, % of fluorescent control in [6] is 0.421% [at 18.6 µM]; in test [8], -0.0599% [at 18.6 µM]; in test [11], 0.0263% [at 18.6 µM]; in [12], 0.0025% [at 18.6 µM]. For the same compound, the fluorescence, % of fluorescein in test [7] was -0.014% [at 18.6 µM]. Further, in [13], the activity change is -0.0167% [at 18.6 µM]. Further, the fluorescence, % of Rose Bengal in test [10] is 0.0009% [at 18.6 µM].

In the case of `C[C@@H]1CN(CCCn2c3ccccc3c3ccccc32)C[C@H](C)N1`, the Potency result in test [1], in test [3], in test [5], in test [8], in test [11] and in test [12] was “inactive” in each case. Besides, the call in [17], in test [4], in test [6], in test [7], in test [13] and in test [9] was inactive. Moreover, the outcome in test [10] and in test [14] was inactive.

Regarding `O=C1c2ccccc2C(=O)N1CCc1noc(-c2ccc(CN3CCCCCC3)s2)n1`, the Potency result in test [1], in test [2], in test [3], in [5], in [8] and in test [11] was “inactive” in each case. The Potency entry in test [12] was “inactive”. Moreover, the outcome in test [6], in test [7], in test [13], in test [9], in test [10] and in test [14] was inactive.

On to `O=c1cc(-c2ccccc2)oc2ccc3ccccc3c12`, for which the Potency in [1] was 77 nM (active); in test [3] it was 24.3 µM (active); in [16] it was 8630 nM (active). Also, the Potency entry in [18], in [5], in test [8], in test [11] and in [12] was “inactive” each time. Moreover, the compound was classed as inactive in test [17], in test [4], in test [6], in test [7], in test [9] and in test [10].

Regarding `O=[N+]([O-])c1ccc(O/N=C/c2cc(Br)c(O)c(Br)c2)c([N+](=O)[O-])c1`, the Potency result in test [1], in test [5], in [8], in test [11] and in test [12] was “inactive” in each case. For the same compound, the Potency in test [18] was 24.2 µM (active); in [3], 12.1 µM (active); in [16], 859 nM (active). Also, the result in test [17], in [6], in test [7], in test [13], in test [9] and in test [10] was inactive.

As for `O=[N+]([O-])c1cc(C2CCCCC2)c(O)c([N+](=O)[O-])c1`, the Potency result in test [1], in test [5], in test [8], in test [11], in test [12] and in [15] was “inactive” throughout. Also, the results for the Potency in test [18], in test [3] and in test [16] were 19.3 µM (active), 0.343 µM (active) and 153 nM (active), respectively. In addition, the outcome in test [4], in test [6], in [7], in [9], in test [10] and in [14] was inactive.
